Screening data: PubChem BioAssay, National Center for Advancing Translational Sciences (NCATS)
ELG1 repair inh: qHTS screen for small molecules that inhibit ELG1-dependent DNA repair in human embryonic kidney (HEK293T) cells expressing luciferase-tagged ELG1 | HEK293T ELG1-luciferase reporter, luminescence, 16 h; DNA damage induced by 5-fluorouridine | Potency, µM (titrated, usually from 46.1 µM), without a hit: at the highest dose activity change, negative = inhibition, hits mostly inhibitors | 330,000 tested, 2.3% active; note: % is set by controls: 0 for no effect and ±100 for the full control effect; nearly all actives have a fitted effect of over 55% in size
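Reporter activity after DNA damage by 5-fluorouridine is monitored. Compound-treated cells incubate 16 hr at 37 °C, then ONE-Glo is added for 30 min before luminescence reading.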
RORg inh: qHTS for inhibitors of ROR gamma transcriptional activity; Drosophila S2 Gal4-RORgamma UAS-luciferase reporter, 20 h; Nuclear receptor ROR-gamma (Mus musculus), P51450; Potency, µM (doses to about 53.6 µM), for inactives: top-dose activity change, negative = inhibition, usual class: inhibitors; 310,000 tested, 5.4% active; note: % is set by controls: 0 for no effect and ±100 for the full control effect; nearly all actives have a fitted effect of over 60% in size
Target sequence (P51450 whole entry, looked up, the tested form may be a part): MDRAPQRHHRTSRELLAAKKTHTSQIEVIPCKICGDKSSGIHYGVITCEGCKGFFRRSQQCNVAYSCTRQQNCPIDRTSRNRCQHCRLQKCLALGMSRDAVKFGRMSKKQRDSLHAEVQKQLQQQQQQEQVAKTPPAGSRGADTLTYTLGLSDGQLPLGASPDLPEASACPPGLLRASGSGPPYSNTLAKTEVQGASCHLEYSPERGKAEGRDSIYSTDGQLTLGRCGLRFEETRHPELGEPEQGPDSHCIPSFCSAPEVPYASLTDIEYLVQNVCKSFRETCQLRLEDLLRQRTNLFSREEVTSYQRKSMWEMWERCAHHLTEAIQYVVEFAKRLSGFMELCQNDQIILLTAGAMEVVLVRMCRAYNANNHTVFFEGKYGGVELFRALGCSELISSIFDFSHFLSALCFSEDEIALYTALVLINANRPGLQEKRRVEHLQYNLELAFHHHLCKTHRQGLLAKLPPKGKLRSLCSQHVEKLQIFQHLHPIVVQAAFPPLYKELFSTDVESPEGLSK
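Schneider cells (Drosophila), stable Gal4 DBD–ROR gamma + UAS-luc; 1 hr cmpd preincubation; Cu2+ induction 700 uM final; 20 hr ambient; luminescence.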
Gal4-VP16 FLuc: VP16 counterscreen qHTS for inhibitors of ROR gamma transcriptional activity. Drosophila S2 Gal4-VP16 UAS-luciferase, luminescence, 20 h. Potency, µM (doses to about 53.6 µM), for the others: at the highest dose activity, negative = inhibition, most hits filed as inhibitors. 310,000 tested, 3.5% active. AID 2546, 2010;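 note: Gal4-VP16 expression switched on by copper sulfate through the metallothionein promoter; % is set by controls: 0 for no effect and ±100 for the full control effect; nearly all actives have a fitted effect of over 50% in size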
MCF10A rerep: A quantitative high throughput screen for small molecules that induce DNA re-replication in MCF 10a normal breast cells; MCF 10A DNA re-replication, Hoechst nuclear intensity, 48 h; Potency, µM (doses to about 46.1 µM), for the others: at the highest dose activity, positive = re-replication, hits mostly activators; 350,000 tested, 2.9% active; AID 624296, 2012; note: % of control where 0% means no effect; nearly all actives have a fitted effect of over 50% in size
SW480 rereplic: A quantitative high throughput screen for small molecules that induce DNA re-replication in SW480 colon adenocarcinoma cells; SW480 DNA re-replication, Hoechst DNA content imaging, 48 h; Potency, µM (highest dose often 46.1 µM), without a hit: at the highest dose re-replication activation, most hits filed as activators; 340,000 tested, 1.8% active; note: % of control where 0% means no effect; nearly all actives have a fitted effect of over 55% in size
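Image-based DNA-content assay: after two days of treatment, nuclei were labelled with the DNA dye Hoechst and imaged, and hits were compounds raising the count of nuclei showing high fluorescence intensity.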
* hit, by the source's call; ? = inconclusive; . = no result given; [ ] = another dose, or the depositor's remark. The list is not random: actives were taken first. Their share in the collection is about 10%. Calls come from the whole dose curve; as a rule, active = well fitted curve in the direction sought with a large enough effect; inconclusive = small, poorly fitted or top-dose-only effect, or another doubt; inactive = no such curve, though single readings can be large; an effect the other way counts as inactive or inconclusive. Potency is the fitted concentration of half-maximal effect.

SMILES	ELG1 repair inh	RORg inh	Gal4-VP16 FLuc	MCF10A rerep	SW480 rereplic
O=[N+]([O-])c1ccc2c(c1)Cc1cc(F)ccc1-2	.	.	.	-29%	-2%
Cc1c(-n2c(SCC(=O)O)nnc2-c2ccccc2Br)c(=O)n(-c2ccccc2)n1C	15%	3%	7%	-2%	1%
COc1cc(OC)cc(-c2sc3ccc(OC)cc3c2C#CC2(N)CCCCC2)c1	-1%	.	.	15µM*	18µM*
O=C(c1ccccc1F)n1c2c(c3ccccc31)CCCC2	?	1%	2%	15µM*	?
COc1cc2nc(SCC(=O)NCc3ccco3)n(Cc3ccc(Cl)cc3)c(=O)c2cc1OC	-22%	-39%	-5%	15µM*	18µM*
O=C(CCN1C(=O)/C(=C\c2ccccc2F)SC1=S)N1CCCCC1	0%	?	-7%	?	?
CCN1CCN(S(=O)(=O)CC2(C)C3CCC2(C)C(=O)C3Br)CC1 (stereo unspecified)	4%	17%	11%	7%	-1%
CCCn1c(NCc2ccccn2)nc2ccccc21	?	14µM*	-61%	4%	2%
Cn1c2ccccc2c(=O)c2c(=O)n(Cc3ccco3)c(-c3ccc(F)cc3)nc21	-15%	-2%	-4%	-15%	?
CS(=O)(=O)c1cccc(-c2nnc(NC(=O)C3=COCCO3)o2)c1	2%	.	.	2%	-17%
C=CCc1c(C)nc(SC)nc1Nc1ccc(C)cc1	?	10µM*	3%	?	?
CS(=O)(=O)c1ccc(NC(=O)c2ccccc2-n2cnnn2)cc1	12%	.	.	2%	-20%
O=C(/C=C/c1ccccc1)NC(=S)Nc1ccc(N2CCOCC2)c(Cl)c1	23%	2.5µM*	?	8%	?
Cc1ccc(Cl)cc1N1CCN(C(=O)Cc2ccc(-n3c(=O)[nH]c4ccsc4c3=O)cc2)CC1	?	8%[10 µM]	-5%	?	0%
c1cc2c(cc1C1=NNC(=NC3CC3)SC1)OCCO2	?	2.5µM*	2.2µM*	?	4.1µM*
CSCCC(NC(=O)c1ccccc1Cl)C(=O)NCC1COc2ccccc2O1 (stereo unspecified)	-6%	.	.	-1%	-3%
COc1cc(OC)cc(C(=O)N2CCN(Cc3ccccc3[N+](=O)[O-])CC2)c1	-1%	12%	10%	-2%	3%
O=C(Cc1ccccn1)c1ccc(Cl)cc1	?	.	.	27%	-2%
CC1(C)CC(=O)C2=C(C1)OC(N)=C(C#N)C2C#Cc1ccccc1 (stereo unspecified)	27%	16%	-8%	8.9µM*	?
CN(C(=O)c1ccc(-c2ccccc2)cc1)C1CCCCC1	.	.	.	0%	-41%
CCN1C[C@@H]2[C@@H]3C(=O)N(Cc4ccccc4)C(=O)[C@@H]3[C@](CC)(C(=O)OC)N2C1=NC1CCCCC1	2%	.	.	-4%	-4%
CCOC(=O)Cc1c(C)nc2c(-c3ccccc3)c(-c3ccccc3)[nH]n2c1=O	0%	13µM*	?	?	?
CN(C)CCNC(=S)Nc1ccc(F)c(F)c1F	5%	3%	7%	2%	-5%
c1ccc(C(c2nnnn2Cc2ccco2)N2CCN(c3nc4ccccc4s3)CC2)cc1 (stereo unspecified)	21µM*	?	-2%	21%	-4%
C=CCOc1cccc(/C=C2\C(=O)N(Cc3ccc(C)cc3)C(C)=C2C(=O)OC)c1	?	2%	?	16µM*	?
SMILES	ELG1 repair inh	RORg inh	Gal4-VP16 FLuc	MCF10A rerep	SW480 rereplic
Cc1ccc(C(=O)N/C(=C\c2ccc(-c3ccc(Br)cc3)o2)C(=O)NCCCN(C)C)cc1	-17%	?	?	?	7.3µM*
CN(CC(=O)Nc1ccccc1Cl)C(=O)COC(=O)c1cnccn1	0%	-41%	1%	0%	-14%
CC12CCC=CC1C(c1ccc3ccccc3c1)N(Cc1ccccc1)C2=O (stereo unspecified)	.	?	3%	.	.
O=C1c2ccccc2C(=O)N1c1ncn[nH]1	0%	-14%	-12%	-3%	5%
CCN=C1S/C(=C\c2ccc(Sc3ccc(Cl)cc3)o2)C(=O)N1CC	-11%	8%	3%	?	?
CCOc1ccc2nc(N/C(N)=N/C(=S)Nc3cccc(C)c3)nc(C)c2c1	-3%	1.6µM*	3.5µM*	-2%	-7%
Cc1cc(C(=O)CN2C(=O)C(=O)N(Cc3ccccc3)C2=O)c(C)n1CC1COc2ccccc2O1 (stereo unspecified)	6.5µM*	?	-15%	4.6µM*	14%
O=C(NC(=S)NCCc1ccccc1)C1CCCCC1	?	2.8µM*	4µM*	?	-9%
C/C(=N\NC(=O)c1ccc([N+](=O)[O-])c(C)c1)c1ccccc1Cl	?	7.9µM*	?	-20%	1%
Cc1cc(C)n(C(=O)CNC(=O)c2ccc(Cl)cc2Cl)n1	-3%	24%	19%	-5%	-3%
CC(=O)c1ccc(NC(=S)NC2CCCC(C)C2C)cc1 (stereo unspecified)	15%	5µM*	?	0%	-3%
CCCn1c(-c2ccncc2)n[nH]c1=S	11%	?	6%	0%	-2%
O=C(CNC(=O)c1ccco1)NCC(=O)OCc1ccc(Cl)cc1Cl	-2%	-16%	13%	-2%	-21%
CC(C)CC(=O)NC(=S)Nc1cccc(NC(=O)c2ccccc2Cl)c1	?	?	?	12%	3%
Cc1ccc(-c2csc(NC(=O)CSC3=NCCS3)n2)cc1	?	-40%	13µM*	16%	-12%
Cc1cc(C)nc(SCC(=O)Nc2ncc(Cc3cccc(Cl)c3)s2)n1	-8%	-39%	?	?	1%
CCCn1c2ccccc2c2cnn(CC(=O)NCCCN3C(C)CCCC3C)c(=O)c21 (stereo unspecified)	4%	-27%	0%	?	?
Cc1sc(NC(=O)CSC2=NCCS2)nc1-c1ccccc1	?	-25%	-3%	8.9µM*	0%
CCOc1ccccc1C(=O)Nc1cc2c(cc1N1CCCC1)n(CC)c(=O)n2CC	8.2µM*	?	-7%	?	-30%
COc1ccc(N2CCc3c(C)nc4c(OC)cccc4c32)cc1	?	20µM*	-7%	?	?
Cc1ccc(-n2nc3c(N4CCC(C(=O)NCc5cccc(F)c5)CC4)nnc(C)c3c2C)cc1	16µM*	-16%	?	4%	-3%
